Rows were chosen to be rich in hits. Some 3.5% of all compounds tested hit in one or more screens of this group.
mHTT CaM bind – inhibitors of human mutant huntingtin-calmodulin interaction | P42858 | AlphaScreen His-mHTT/GST-CaM binding, luminescence | inhibition, % at 15 µM | hit rate 3.6% among 190,000 | AID 1671202
Pf apPOL inh – Pf-apPOL DNA polymerase inhibition; hit rate 0.25% among 210,000; inhibition, % at 10 µM; AID 1794808; Recombinant Pf-apPOL, molecular beacon fluorescence, 1.5 h
Numbers stand for hits; 0 = inactive; - = no result given. No stated cut-off is given here; in the data, active means inhibition above about 50%; inactive means the rest.

SMILES	mHTT CaM bind	Pf apPOL inh
CC(C)c1nc2c(c(=O)n1CC(=O)Nc1ccccc1F)CCN(Cc1ccccc1)C2	0	0
CCSc1nnc(NC(=O)CSc2nc3ccccc3s2)s1	0	0
CCOc1ccccc1NC(=O)N1CCCC1c1ccc(OC)cc1 (centres undefined)	0	0
O=C1NC2(CCN(Cc3ccccc3)CC2)N=C1c1cccc(Cl)c1	0	0
Cc1ccc(C2CC(C(F)(F)F)n3nc(C(=O)N4CCN(c5ccccc5)CC4)cc3N2)cc1 (centres undefined)	90	0
O=C1Nc2ccc(Cl)cc2/C1=C/c1ccccc1	65.0	0
Cc1ccc(Cl)cc1N1CCN(CCNC(=O)C2(n3cccc3)CCCCC2)CC1	56	0
O=C(C1COc2ccccc2O1)N1CCC(CCOc2ccccc2F)CC1 (centres undefined)	0	0
CCOC(=O)N1CCN(C(c2cccs2)c2c(O)cc(C)n(CC)c2=O)CC1 (centres undefined)	0	0
O=C(Cc1nc(-c2cccnc2)n[nH]1)Nc1ccc(F)c(F)c1	0	0
CCSc1nnc2c(n1)OC(c1cc(OC)c(O)c(OC)c1)Nc1ccccc1-2 (centres undefined)	0	94.6
O=C1N=c2ccccc2=C1c1sc(Nc2cccc(O)c2)nc1O	60.6	0
CCN(CCCNC(=O)c1c(C)cc(=O)oc1C)c1cccc(C)c1	64	0
O=[N+]([O-])c1ccc(Oc2n[nH]c3ccccc23)nc1	-	0
Cc1ccccc1C1CN(C(=O)c2cccs2)CC1C(=O)NCC1CC1 (centres undefined)	0	0
CCN1c2cc(Cl)ccc2C(=O)NC12CCN(C(=O)Nc1ccc(OC)cc1)CC2	0	0
Cc1ccc(-c2nc3cc(C)ccn3c2NC(=O)C(Cl)Cl)cc1	56.6	0
COc1ccccc1N1CCN(C(=O)c2ccc(Cl)cc2[N+](=O)[O-])CC1	0	0
CCC(=O)NCc1nc2c(n1CC)CN(C(=O)c1ccc(CC)cc1)CC2	0	0
COc1ccc(C(=O)Nc2c3c(nn2-c2cccc(C)c2)CSC3)cc1OC	0	0
COc1ccc(Cl)cc1NC(=O)c1c(NCc2cccnc2)sc2c1CCC(C)C2 (centres undefined)	78.0	0
N#CC1=C(N)N(c2ccccc2)C2=C(C(=O)CCC2)C1c1cccs1 (centres undefined)	0	0
COc1nccnc1N1CCC(NC(=O)c2sccc2C)C1 (centres undefined)	0	0
O=C1C(=Cc2ccc(Sc3ccccc3)o2)C(=O)c2ccccc21	0	0
COc1ccc(OC)c(/C=C2/C(=O)N(c3cccc(Cl)c3)N=C2C)c1	0	0
SMILES	mHTT CaM bind	Pf apPOL inh
CC(=O)N1c2ccc(N=Cc3ccccc3[N+](=O)[O-])cc2CC1C (centres undefined)	0	0
COc1ccccc1C1=NN(C(=O)CN2CCCCC2C)C(c2ccc(C)cc2)C1 (centres undefined)	72	0
COc1ccccc1/C=C1\C(=O)Nc2ccc(Br)cc21	0	0
COc1ccccc1CN1COc2ccc3c(c2C1)OC(=Cc1cc(OC)c(OC)c(OC)c1)C3=O	0	0
CN1CCN(C(=O)c2csc(N3CCN(c4ccc(F)cc4)CC3)n2)CC1	0	0
O=C1CC(c2cccs2)CC(O)=C1C=NCCN1CCNCC1 (centres undefined)	0	0
CC(C)(C)CC(C)(C)N=C1Nc2ccccc2N[C@]12C[C@H]1CCCC(=O)N3CC[C@@H](C2)[C@@H]13	0	0
COc1ccc(CNc2ccc(F)c(Cl)c2)c(OC)c1OC	54	0
O=C(COc1ccccc1Br)Nc1ccc(Cl)c(C(F)(F)F)c1	0	70.6
CC1(C)CC(=O)C2=C(C1)N=C1c3ccccc3C(=O)C1C2c1cccc(Br)c1 (centres undefined)	61.0	0
COc1ccc(CNC(=O)NC2(C(F)(F)F)Oc3ccc(Cl)cc3O2)cc1 (centres undefined)	0	0
Oc1c(Cl)cc(Cl)cc1C=Nc1c(-c2ccco2)nc2ccccn12	64.0	0
CCOc1ccc(NS(=O)(=O)c2cc(C(=O)Nc3ccccc3C)ccc2C)cc1	0	0
O=C(CC1(O)C(=O)N(Cc2ccc(Cl)cc2)c2ccccc21)c1ccc([N+](=O)[O-])cc1 (centres undefined)	86.3	0
CCNC(=O)C1CCN(c2nc3ccc(-c4cncnc4)nc3s2)CC1	0	0
CCc1cc(-c2n[nH]c(C)c2Oc2ccc(F)cc2)c(O)cc1O	100.2	0
COc1ccccc1CNC(=O)Cc1nc2nc(C)c(Cc3cccc(Cl)c3)c(C)n2n1	57	0
Cc1cccc(CNC(=O)c2cc3c(s2)CCN(C(=O)c2ccccc2)C3)c1	0	0
COc1cccc(N=Cc2[nH]c3ccc(Br)c(Cl)c3c2O)c1	0	0
Cc1nnc(NC(=O)c2ccc(S(=O)(=O)N3CCCC(C)C3)cc2)o1 (centres undefined)	0	0
O=C(c1ccco1)N1CCc2nc3cc(-c4ccccc4Cl)[nH]n3c(=O)c2C1	0	0
Cc1ccc(-c2cc(C(=O)N3CCCC(C(=O)NCc4ccccc4)C3)no2)cc1 (centres undefined)	0	0
COc1ccc(Cl)cc1NC(=O)C(Cc1ccccc1)N1C(=O)C2C3C=CC(C3)C2C1=O (centres undefined)	51.0	0
CC1CCCC(C)N1C(=C(Cl)Cl)C(=C1SCCS1)[N+](=O)[O-] (centres undefined)	72.0	0
CCCC(=O)Nc1ccc(-n2c(C)nc3ccccc3c2=O)cc1	0	0
SMILES	mHTT CaM bind	Pf apPOL inh
Cc1nc(NCCNS(=O)(=O)c2ccc(OC(F)(F)F)cc2)cc(N(C)C)n1	0	0
Cc1ccc2nc(-c3ccc(N=Cc4ccccc4O)cc3)sc2c1	-	0
CCn1c(-c2ccc(OC)c(F)c2)csc1=Nc1ccccc1	72	0
O=C(NCC#CCN1CCc2ccccc2C1)c1cc2ccccc2[nH]1	0	0
COc1ccc(CN2COc3ccc4c(c3C2)OC(=Cc2cccnc2)C4=O)cc1	0	0
Cc1oc(C(=O)O)cc1COc1cccc2cccnc12	74	0
O=C1OC(c2cccc(F)c2)=N/C1=C\c1cccs1	0	0
Cc1cccc(N(CC(=O)O)S(=O)(=O)c2ccccc2)c1C	0	0
Clc1ccc(Cn2cnc(Cl)c2Cl)cc1Cl	73.0	0
CNC(=O)c1c(NC(C)=O)sc2c1CCCCC2	0	0
COc1ccc(C=C2Oc3c(ccc4c3CN(Cc3ccccn3)CO4)C2=O)c(OC)c1	100	0
O=c1c2c(-c3cccs3)cc(C(F)(F)F)nc2[nH]n1-c1ccccc1	0	0
Cc1ccc(N(CC(=O)Nc2ccc(C(N)=O)cc2)S(=O)(=O)c2ccc(F)cc2)cc1	0	0
C=CCn1c(CSc2nc3ccccc3s2)nnc1SCC(=O)NCCO	0	0
O=C(Nc1cccc(-c2ccc(N3CCCC3)nn2)c1)c1cc(-c2cccs2)[nH]n1	98.7	0
O=C(Nc1ccc(N2CCCC2)cc1)c1ccc(Br)o1	62	0
CCC[C@H]1[C@@H](OC(=O)N2CCN(c3ccccc3)CC2)CC[C@@]23CCCN2C(=O)CCC[C@@H]13	99	0
Cc1nc(-c2cccc(OCc3ccccc3F)c2)no1	0	0
CN(C)N1C(=O)c2ccccc2C1=O	0	0
O=C(c1ccc(Cl)cc1)N1CCN(c2ccc(Cl)cc2[N+](=O)[O-])CC1	0	0
O=C(Cn1[nH]c2c(cnc3ccc(Cl)cc32)c1=O)Nc1cccc(F)c1	90	0
C1=CC2c3cccc4c3N(CC2C1)CC1CC=CC41 (centres undefined)	0	-
COc1ccc(NC(=O)CSc2cn(CCNC(=O)c3ccccc3F)c3ccccc23)cc1	0	0
C#CC(C)(C)NC(=O)CN(c1ccc(C)cc1)S(=O)(=O)c1ccc(OC)c(OC)c1	0	0
C=CCNC(=O)C1CCC(c2ccc(F)c(C)c2)N(C(=O)C2CC2)C1 (centres undefined)	0	0

Screening results (PubChem BioAssay)
